Results: PubChem BioAssay AID1159580 (chemical genetic matrix, 2015)
“And” between values parts separate entries of the source, which are not always exact repeats. Equal entries are not always repeated. Hit rate of the full screen: of about 5,500 compounds, about 2,000 (36%) were called active. Inconclusive results (about 18%) are left out. No stated cut-off is given here; in the data, active means normalized growth mostly below about 0.91 (no sharp cut-off); inconclusive means no clear call, values can overlap the other calls; inactive means mostly above about 0.92. Some of the results follow.

Assay: chemical genetic growth profiling, strain panel (AID 1159580);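 further: tested at 20 µM; growth read once vehicle control cultures reached saturation at 30 °C; 1 = growth at the plate median or of vehicle wells; lower values mean less growth of the strain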
Conditions: S. cerevisiae deletion strains, growth OD
[1] = locus YDL101C, strain DUN1, active compounds read low
[2] = locus YHR030C, strain SLT2, active compounds read low
[3] = locus YGR078C, strain PAC10, active compounds read low
[4] = locus YGR229C, strain SMI1, active compounds read low
[5] = locus YJR075W, strain HOC1, active compounds read low
[6] = locus YMR263W, strain SAP30, active compounds read low
[7] = locus YMR307W, strain GAS1, active compounds read low
[8] = locus YNL153C, strain GIM3, active compounds read low
[9] = locus YNL322C, strain KRE1, active compounds read low
[10] = locus YPL055C, strain LGE1, active compounds read low

Measured: normalized growth

O=C(Nc1ccc(Cl)cc1)c1csc([N+](=O)[O-])c1
inactive: locus YAR019C, strain CDC15, active compounds read low 0.92 | locus YBL105C, strain PKC1, active compounds read low 0.93 | locus YBR135W, strain CKS1, active compounds read low 0.931 | locus YBR136W, strain MEC1, active compounds read low 0.927 | locus YBR160W, strain CDC28, active compounds read low 0.933 | locus YDL017W, strain CDC7, active compounds read low 0.938 | locus YDL028C, strain MPS1, active compounds read low 0.922 | [1] 0.943 | locus YDL108W, strain KIN28, active compounds read low 0.929 | locus YDL132W, strain cdc53, active compounds read low 0.908 | locus YDL214C, strain PRR2, active compounds read low 0.874 | locus YDR052C, strain DBF4, active compounds read low 0.936 | locus YDR054C, strain cdc34, active compounds read low 0.901 | locus YDR226W, strain ADK1, active compounds read low 0.923 | locus YDR477W, strain SNF1, active compounds read low 0.803 | locus YER123W, strain YCK3, active compounds read low 0.795 | locus YER133W, strain GLC7, active compounds read low 0.764 | locus YFL009W, strain cdc4, active compounds read low 0.913 | locus YFL029C, strain CAK1, active compounds read low 0.919 | locus YFR003C, strain YPI1, active compounds read low 0.924 | locus YFR019W, strain FAB1, active compounds read low 0.918 | locus YFR028C, strain CDC14, active compounds read low 0.915 | locus YGR040W, strain KSS1, active compounds read low 0.797 | locus YGR052W, strain FMP48, active compounds read low 0.826 | locus YGR092W, strain DBF2, active compounds read low 0.545 | locus YHR079C, strain IRE1, active compounds read low 0.764 | locus YHR082C, strain KSP1, active compounds read low 0.891 | locus YHR205W, strain SCH9, active compounds read low 0.786 | locus YIL147C, strain SLN1, active compounds read low 0.923 | locus YJL095W, strain BCK1, active compounds read low 0.697 | locus YJL128C, strain PBS2, active compounds read low 0.935 | locus YJL157C, strain FAR1, active compounds read low 0.827 | locus YJR016C, strain ILV3, active compounds read low 0.926 | locus YJR066W, strain TOR1 (second series), active compounds read low 0.752 | locus YJR066W, strain TOR1, active compounds read low 0.759 | locus YKL048C, strain ELM1, active compounds read low 0.874 | locus YKL067W, strain YNK1, active compounds read low 0.894 | locus YKL101W, strain HSL1, active compounds read low 0.894 | locus YKL193C, strain SDS22, active compounds read low 0.92 | locus YKL203C, strain TOR2, active compounds read low 0.857 | locus YLR133W, strain CKI1, active compounds read low 0.873 | locus YLR403W, strain SFP1, active compounds read low 0.79 | locus YML070W, strain DAK1, active compounds read low 0.832 | locus YMR001C, strain CDC5, active compounds read low 0.92 | locus YMR205C, strain PFK2 (second series), active compounds read low 0.862 | locus YMR277W, strain FCP1, active compounds read low 0.914 | locus YNL006W, strain LST8, active compounds read low 0.921 | locus YNL020C, strain ARK1, active compounds read low 0.863 | locus YNL161W, strain CBK1, active compounds read low 0.933 | locus YNL183C, strain NPR1, active compounds read low 0.829 | locus YNL207W, strain RIO2, active compounds read low 0.908 | locus YNL222W, strain SSU72, active compounds read low 0.919 | locus YNL307C, strain MCK1 (second series), active compounds read low 0.818 | locus YOL078W, strain AVO1, active compounds read low 0.923 | locus YOL136C, strain PFK27, active compounds read low 0.861 | locus YOR061W, strain CKA2, active compounds read low 0.882 | locus YOR119C, strain RIO1, active compounds read low 0.86 | locus YOR231W, strain MKK1, active compounds read low 0.825 | locus YOR329C, strain SCD5, active compounds read low 0.924 | locus YPL031C, strain PHO85, active compounds read low 0.773 | locus YPL153C, strain RAD53, active compounds read low 0.795 | locus YPL204W, strain HRR25, active compounds read low 0.757 | locus YPL209C, strain IPL1, active compounds read low 0.926 | locus YPR025C, strain CCL1, active compounds read low 0.929 | locus YPR106W, strain ISR1, active compounds read low 0.94 | locus YPR111W, strain DBF20, active compounds read low 0.925 | strain NNK1, active compounds read low 0.944 | strain TSCII, active compounds read low 0.928
active: [2] 0.583 | locus YLR113W, strain HOG1, active compounds read low 0.596 | locus YPL256C, strain CLN2, active compounds read low 0.712

CC(=O)c1csc([N+](=O)[O-])c1
inactive: locus YAL013W, strain DEP1, active compounds read low 1.01 | locus YBR229C, strain ROT2, active compounds read low 1.02 | [1] 0.951 | locus YDL134C, strain PPH21, active compounds read low 1 | locus YDR150W, strain NUM1, active compounds read low 0.921 | locus YEL061C, strain CIN8, active compounds read low 1.02 | [3] 0.975 | [4] 1.01 | [2] 1.08 | locus YHR087W, strain rtc3, active compounds read low 1.02 | locus YJL187C, strain SWE1, active compounds read low 0.983 | locus YJR043C, strain POL32, active compounds read low 1 | [5] 0.99 | locus YKL190W, strain CNB1, active compounds read low 1.01 | locus YLR039C, strain RIC1, active compounds read low 1 | locus YLR058C, strain SHM2 (second series), active compounds read low 0.998 | locus YLR085C, strain ARP6, active compounds read low 0.89 | locus YLR262C, strain YPT6, active compounds read low 0.976 | locus YML094W, strain GIM5, active compounds read low 1.02 | locus YMR219W, strain ESC1, active compounds read low 0.996 | [6] 1.01 | [7] 1.03 | [8] 0.947 | locus YNL298W, strain CLA4 (second series), active compounds read low 1.02 | [9] 1.01 | locus YNR030W, strain Alg12, active compounds read low 1.02 | [10] 0.996 | locus YPL241C, strain CIN2, active compounds read low 1.09 | locus YPR135W, strain CTF4, active compounds read low 0.988

c1ccc(C2CN3CCSC3=N2)cc1 (stereo unspecified)
inactive: locus YAL040C, strain CLN3, active compounds read low 0.985 and 1 | locus YCL061C, strain MRC1 (second series), active compounds read low 0.997 and 1.02 | locus YDR363W, strain ESC2, active compounds read low 1.02 and 1.04 | locus YER002W, strain NOP16, active compounds read low 0.991 and 1.03 | [3] 1 | [4] 1.04 | [5] 1.04 and 1.01 | [6] 1.01 | [7] 1.02 and 1 | [8] 1.02 | locus YNL175C, strain NOP13, active compounds read low 0.984 and 1 | locus YNL197C, strain WHI3, active compounds read low 0.977 and 1.01 | locus YNL224C, strain SQS1, active compounds read low 0.999 and 1.01 | [9] 1.02 | locus YOR083W, strain WHI5 (second series), active compounds read low 0.983 and 1.03 | [10] 1.05
